The values below come from PubChem BioAssay.

A short description of experiment [1]: HepG2 liver cancer cell viability effects, profiling panel, resazurin fluorescence, 24 h, PK04 Diversity Set (AID 1172). Note: test concentration not given here. To be noted: higher = more signal. In general terms: Resazurin is reduced to fluorescent resorufin, in cell work by metabolically active cells.
Experiment [2] in a line: basal S. cerevisiae growth modulation, no modifier, primary screen, OD600, strain BY4716, 24 h, basal condition (AID 1173). To be noted: OD600, 24 h, higher = more signal, called active from +8 up or from −8 down.
Experiment [3] can be described thus: MM1S myeloma cell viability, profiling panel, resazurin fluorescence, basal, 24 h, PK04 Diversity Set (AID 1174).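 Note: MM1S multiple myeloma cell line; test concentration not given here.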 To be noted: higher = more signal, called active from +8 up or from −8 down.
Experiment [4] has as its target Dihydroorotate dehydrogenase (quinone), mitochondrial (Plasmodium falciparum (isolate 3D7)) (UniProt Q08210). Kind of experiment: PfDHODH enzyme inhibitors, primary screen, biochemical, C-terminal His tag, absorbance 600 nm (AID 1175).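 Note: recombinant parasite enzyme with a five histidine tag at its C terminus; test concentration not given here.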 To be noted: DCIP absorbance 600 nm, higher = more signal, called active from +8 up or from −8 down.
A short description of experiment [5]: P. aeruginosa biofilm formation inhibitors, primary screen, strain PAO1, LB-PBS medium, absorbance 600 nm (AID 1176). Note: test concentration not given here. The note with it: P. aeruginosa PAO1 growth/biofilm, A600, 12 h; higher = more signal.
Experiment [6] is described as follows: S. cerevisiae RM11-1a growth modifiers, primary screen, strain RM11-1a, OD600, basal, 24 h (AID 1177).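 Note: cultures grown under basal conditions with no added stressor; test concentration not given here.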 The note with it: OD600, 24 h, higher = more signal, called active from +8 up or from −8 down.
The nature of experiment [7]: E. coli acrAB mutant growth effects, primary screen, E. coli filamentation inducers, strain DRC39, OD650, 24 h (AID 1178).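 Note: growth measured as culture turbidity by optical density at 650 nm; test concentration not given here.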 To be noted: higher = more signal, called active from +8 up or from −8 down.
Experiment [8] is described as follows: E. coli acrAB mutant growth effects, primary screen, E. coli filamentation inducers, strain DRC39, OD650, 48 h (AID 1179).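 Note: screen aims at cell division blockers that make cells filament.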 To be noted: E. coli DRC39 delta-acrAB growth, higher = more signal, called active from +8 up or from −8 down.
Experiment [9] can be described thus: RPMI8226 myeloma cell viability, profiling panel, resazurin fluorescence, basal, 24 h, PK04 Diversity Set (AID 1180).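 Note: RPMI8826 multiple myeloma cell line at 5000 cells per well; test concentration not given here.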 The note with it: higher = more signal.
For experiment [10], the target named is E3 ubiquitin-protein ligase XIAP (Homo sapiens) (UniProt P98170). Kind of experiment: XIAP binders, primary screen, biophysical, small-molecule microarray, fluorescence 635 nm (AID 1181).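 Note: score merges 667 nm emission and signal to noise over triplicate slides.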 The note with it: small-molecule microarray binding, higher = more signal.
Sequence of E3 ubiquitin-protein ligase XIAP (Homo sapiens) (P98170 whole entry, looked up): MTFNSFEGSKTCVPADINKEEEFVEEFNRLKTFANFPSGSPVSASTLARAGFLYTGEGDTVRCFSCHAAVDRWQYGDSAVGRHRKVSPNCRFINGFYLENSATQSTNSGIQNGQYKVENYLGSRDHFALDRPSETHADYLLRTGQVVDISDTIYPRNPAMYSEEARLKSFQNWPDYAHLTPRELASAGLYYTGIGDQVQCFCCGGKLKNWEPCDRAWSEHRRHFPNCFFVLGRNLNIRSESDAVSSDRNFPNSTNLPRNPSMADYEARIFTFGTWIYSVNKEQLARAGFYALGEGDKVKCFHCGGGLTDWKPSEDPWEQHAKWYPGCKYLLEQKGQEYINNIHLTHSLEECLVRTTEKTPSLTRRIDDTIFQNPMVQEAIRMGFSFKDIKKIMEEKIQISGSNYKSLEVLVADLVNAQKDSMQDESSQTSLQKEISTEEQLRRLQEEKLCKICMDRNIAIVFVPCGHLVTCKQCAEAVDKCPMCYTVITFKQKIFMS

Structures are written as SMILES. The source made the active and inactive calls. Unless noted, the rule behind the calls is not given here.

Sequence of Dihydroorotate dehydrogenase (quinone), mitochondrial (Plasmodium falciparum (isolate 3D7)) (Q08210 whole entry, looked up): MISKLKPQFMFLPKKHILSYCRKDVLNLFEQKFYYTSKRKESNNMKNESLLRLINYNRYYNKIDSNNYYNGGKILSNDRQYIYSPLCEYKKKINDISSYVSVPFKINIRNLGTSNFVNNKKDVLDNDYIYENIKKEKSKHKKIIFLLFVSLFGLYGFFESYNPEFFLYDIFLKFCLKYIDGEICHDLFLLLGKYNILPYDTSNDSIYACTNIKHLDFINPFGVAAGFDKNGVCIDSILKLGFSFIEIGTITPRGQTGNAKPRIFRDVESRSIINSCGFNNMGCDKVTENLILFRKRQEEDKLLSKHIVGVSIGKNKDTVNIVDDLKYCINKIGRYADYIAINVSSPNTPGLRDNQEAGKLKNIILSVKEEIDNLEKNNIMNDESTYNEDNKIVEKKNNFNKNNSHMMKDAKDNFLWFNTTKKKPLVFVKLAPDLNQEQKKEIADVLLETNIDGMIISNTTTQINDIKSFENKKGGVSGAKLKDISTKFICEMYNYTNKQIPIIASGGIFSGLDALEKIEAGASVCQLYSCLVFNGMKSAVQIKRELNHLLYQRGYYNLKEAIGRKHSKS

For the compound `C=C(/C(=C/C[C@H](OC(=O)c1ccncc1)c1ccc(OCCO)cc1)c1cnc2ccccc2c1)C(C)C`, the z-score in experiment [1] was 0.145; in experiment [2] it was -0.753 (inactive); in [3], -0.777 (inactive); in experiment [5], 0.85 (inactive); in experiment [6], 0.0942 (inactive); in experiment [7] it was -1.05 (inactive). Moreover, the z-score is -1.02 (inactive) in experiment [8] and 0.0076 in experiment [9]. In addition, the composite z-score in [4] is -2.73 (inactive); in experiment [10], 0.13.
For `COCCOC(=O)N1C(=O)[C@@]2(c3cc(C#Cc4ccc(OC)cc4)ccc31)[C@H](c1ccc(O)cc1)N1[C@H](c3ccccc3)[C@H](c3ccccc3)OC(=O)[C@H]1[C@@H]2C(N)=O`, the z-score in experiment [1] is -0.422; in experiment [2] it was -0.306 (inactive); in [3], -1.02 (inactive); in [5] it was 0.898 (inactive); in [6] it was 0.0054 (inactive); in [7], 0.761 (inactive). For the same compound, the z-score in experiment [8] was 0.0669 (inactive); in experiment [9], -2.3. Besides, the values for the composite z-score in experiment [4] and in experiment [10] were -0.0395 (inactive) and -0.0559, respectively.
Take `Cn1c(=O)n2n(c1=O)[C@H]1[C@H](O)[C@@H]3O[C@@H]3C(=NOC[C@@H](O)COCc3ccco3)[C@H]1CC2`: the z-score in experiment [1] is -0.31; in experiment [2] it was -0.419 (inactive); in [3], -0.877 (inactive); in experiment [5] it was 0.823 (inactive); in [6] it was -0.17 (inactive); in experiment [7], -0.157 (inactive). Further, the z-score was 0.317 (inactive) in [8] and -0.378 in [9]. Further, the composite z-score in experiment [4] was 0.0599 (inactive); in [10] it was -0.0382.
Turning to `NCCCCCNC(=O)[C@@H]1C[C@@H]2C(=O)N3CCC[C@H]3C(=O)N2[C@@H]1c1cccc(OCCO)c1`, the z-score in experiment [1] is 0.0359; in experiment [2], -0.582 (inactive); in [3], 0.199 (inactive); in [5], -0.226 (inactive); in experiment [6] it was -0.914 (inactive); in experiment [7] it was 0.0544 (inactive). Also, the figures for the z-score in experiment [8] and in experiment [9] were -0.109 (inactive) and -0.0506, respectively. For the same compound, the composite z-score was -0.801 (inactive) in [4] and 0.522 in experiment [10].
For `CC(C)[C@@H](OCc1ccccc1)[C@H](C)C=NOC[C@@H](C)[C@H](OCc1ccccc1)C(C)C`, the z-score in [1] was -0.914; in experiment [2], 0.425 (inactive); in experiment [3], -0.908 (inactive); in [5], -0.324 (inactive); in [6], -0.089 (inactive); in experiment [7], 0.705 (inactive). Further, the results for the z-score in experiment [8] and in experiment [9] were 1.09 (inactive) and -1.11, respectively. Further, the composite z-score is -0.213 (inactive) in [4] and -0.345 in [10].
For the compound `COC(=O)[C@@]1(Cc2ccc(F)cc2)[C@H]2c3cc(C(=O)N(C)C)n(Cc4ccc(OC)c(OC)c4)c3C[C@H]2CN1C(=O)c1ccccc1`, the z-score in [1] was -1.05; in [2], -0.0211 (inactive); in experiment [3], -1.8 (inactive); in experiment [5], 3.14 (inactive); in [6], 0.348 (inactive); in experiment [7] it was -0.252 (inactive). Also, the values for the z-score in experiment [8] and in experiment [9] were -1.45 (inactive) and -0.484, respectively. Also, the composite z-score in experiment [4] is -3.71 (inactive); in experiment [10], 0.276.
For `[N-]=[N+]=Nc1ccccc1C[C@@]1(C(N)=O)N=C(c2ccc(OCCCO)cc2)O[C@@H]1c1ccccc1`, the z-score in experiment [1] was -0.501; in experiment [2], -1.86 (inactive); in experiment [3], -0.6 (inactive); in [5], 0.218 (inactive); in experiment [6], -0.364 (inactive); in experiment [7], 0.289 (inactive). The z-score in experiment [8] is -1.01 (inactive); in experiment [9], -0.652. The composite z-score in experiment [4] was -0.684 (inactive); in [10] it was -0.0344.
For `COC(=O)[C@@H]1N=C(c2ccc(OCCCO)cc2)O[C@@H]1c1ccccc1N=[N+]=[N-]`, the z-score in [1] was 1.92; in experiment [2] it was -4.88 (inactive); in experiment [3] it was 0.856 (inactive); in experiment [5] it was 1.2 (inactive); in experiment [6] it was -0.82 (inactive); in experiment [7], 2.09 (inactive). For the same compound, the z-score in [8] was 0.995 (inactive); in experiment [9] it was 0.0154. Moreover, the composite z-score in experiment [4] is 0.458 (inactive); in experiment [10], 0.267.
With `CCCCCN1CC=CC23O[C@@H]4C=CCOC(=O)[C@@H]4[C@H]2C(=O)N(CCCCCCO)[C@@H]3C1=O` (stereo not given in full), the z-score was 0.547 in experiment [1]; 0.428 (inactive) in experiment [2]; 0.806 (inactive) in experiment [3]; 0.454 (inactive) in experiment [5]; 0.151 (inactive) in [6]; 0.282 (inactive) in experiment [7]. Moreover, the z-score in experiment [8] is 0.225 (inactive); in [9], 0.922. Moreover, the composite z-score was -0.473 (inactive) in experiment [4] and 0.114 in [10].
As for `COC(=O)C1(C)C=C2C(=C(c3ccccc3)C(=O)C2C)CN1` (stereo not given), the z-score is -1.44 in experiment [1]; 0.558 (inactive) in [2]; -1.71 (inactive) in experiment [3]; 1.38 (inactive) in experiment [5]; 0.376 (inactive) in experiment [6]; -0.632 (inactive) in experiment [7]. For the same compound, the z-score in experiment [8] was -0.348 (inactive); in experiment [9], -2.05. The results for the composite z-score in [4] and in experiment [10] were -0.784 (inactive) and 0.359, respectively.
With `CC(CCC(=O)OC[C@H]1O[C@H](C#Cc2ccccc2)C=C[C@@H]1Oc1ccc(C)cc1)=NO[C@@H](C)c1cn([C@H](CO)Cc2ccccc2)nn1`, the z-score in [1] was 0.0474; in [2], 0.542 (inactive); in [3] it was 0.925 (inactive); in experiment [5] it was -0.786 (inactive); in experiment [6], -0.0398 (inactive); in experiment [7], -0.26 (inactive). Besides, the z-score in [8] was -1.24 (inactive); in experiment [9], 0.911. For the same compound, the composite z-score is -2.15 (inactive) in experiment [4] and -0.338 in [10].
Turning to `COC(=O)CC=C[C@H](C)[C@@H](OCc1ccccc1Br)C(C)C`, the z-score in [1] is -0.285; in experiment [2], -0.553 (inactive); in experiment [3], -2.19 (inactive); in experiment [5] it was 0.274 (inactive); in experiment [6] it was -0.158 (inactive); in [7], 0.824 (inactive). The values for the z-score in experiment [8] and in experiment [9] were 0.661 (inactive) and -1.89, respectively. Besides, the composite z-score in experiment [4] is -0.216 (inactive); in [10], 0.157.
